For 58 compounds, Potency results are on record in PubChem BioAssay (NCATS).

A short description of test [1]: NS1 protein of Zika virus - qHTS assay to identify small molecule inhibitors in human HEK 293 cells (AID 1347053). Also: series mostly up to about 46 µM; nearly all actives have a fitted effect of over 55% in size. The method, boiled down:
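HEK 293 cells, seeded 20 h at 37 C, were pretreated with compound 1 h, then infected with ZIKV MR766 (MOI = 0.5) for 24 h. NS1 was read by TR-FRET with two anti-NS1 antibodies, normalized to uninfected and infected wells.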
(Quantitative high-throughput screening tests each substance at several concentrations.)

The nature of test [2]: qHTS for Inhibitors of the Functional Ribonucleoprotein Complex (vRNP) of Lassa (LASV) Arenavirus: LASV Primary Screen - GLuc reporter signal (AID 1347082; calls by dose curve; tested in HEK293 reporter line; also: series mostly up to about 57 µM; nearly all actives have a fitted effect of over 60% in size).
Test [3] can be described thus: qHTS for Inhibitors of the Functional Ribonucleoprotein Complex (vRNP) of Lassa (LASV) Arenavirus: Viability assay - alamar blue signal for LASV Primary Screen (AID 1347083; calls by dose curve; tested in HEK293 reporter line; also: series mostly up to about 57 µM; nearly all actives have a fitted effect of over 80% in size).
The nature of test [4]: qHTS for Inhibitors of the Functional Ribonucleoprotein Complex (vRNP) of Lymphocytic Choriomeningitis Arenaviruses (LCMV): Viability assay - alamar blue signal for LCMV Primary Screen (AID 1347085; calls by dose curve; tested in HEK293 reporter line; also: series mostly up to about 57 µM; nearly all actives have a fitted effect of over 80% in size).

Inconclusive results are not listed. A call without a number means that no potency is given here. The source made the active and inactive calls. Unless noted, calls follow the shape of the dose curve; as a rule, active = well fitted inhibition curve with a large enough effect; inconclusive = small, poorly fitted or top-dose-only effect; inactive = no such curve, though single readings can be large or run the other way.

For `CC(C)=CCN1CC[C@@]2(C)c3cc(O)ccc3C[C@@H]1[C@@H]2C`, the Potency entry in test [1], in test [2], in test [3] and in test [4] was “inactive” throughout.
For the compound `COc1cc(CC#N)cc(OC)c1OC`, the Potency result in test [1], in test [2], in test [3] and in test [4] was “inactive” each time.
Regarding `CC(=O)OC1(c2ccccc2)CCN(CCc2ccccc2)CC1`, the Potency entry in test [1], in test [2], in test [3] and in test [4] was “inactive” in each case.
Take `CCCN(CCC)CCc1c[nH]c2ccccc12`: the Potency entry in test [1], in test [2], in test [3] and in test [4] was “inactive” each time.
With `CC(Cc1ccc2c(c1)OCO2)NO` (stereo unspecified), the Potency result in test [1], in test [2], in test [3] and in test [4] was “inactive” in each case.
In the case of `CC(C(O)c1ccccc1)N(C)C/C=C/c1ccccc1` (stereo unspecified), the Potency result in test [1], in test [2], in test [3] and in test [4] was “inactive” in each case.
`COc1ccc2[nH]cc(CCN(C(C)C)C(C)C)c2c1`: the Potency entry in test [1], in test [2], in test [3] and in test [4] was “inactive” in each case.
Regarding `ClCCCN1CCN(c2cccc(Cl)c2)CC1`, the Potency result in test [1], in test [2], in test [3] and in test [4] was “inactive” each time.
In the case of `CCCCOc1cc(C(=O)NCCN(CC)CC)c2ccccc2n1`, the Potency entry in test [2] and in test [3] was “inactive” in each case.
For the compound `COC(=O)[C@H]1[C@H]2C[C@@H]3c4[nH]c5cc(OC)ccc5c4CCN3C[C@H]2C[C@@H](OC(=O)/C=C/c2ccc(O)c(OC)c2)[C@@H]1OC`, the Potency entry in test [2] was “inactive”.
Consider `O=C(O)C(Cc1cc(I)c(O)c(I)c1)c1ccccc1` (stereo unspecified), for which, in test [2], the Potency entry is “inactive”.
On to `CCN(CC)CCNc1ccc(CO)c2sc3ccccc3c(=O)c12`, for which the Potency entry in test [2] is “inactive”.
On to `CC(C(O)c1ccccc1)N(C)CCOC(c1ccccc1)c1ccccc1` (stereo unspecified), for which the Potency result in test [2] was “inactive”.
Still for that read-out and setting: with `COc1ccc([C@@H]2Sc3ccccc3NC(=O)[C@@H]2O)cc1` the entry was “inactive”.
Take `O=C1OC2(c3ccccc31)c1cc(I)c(O)c(I)c1Oc1c2cc(I)c(O)c1I`: the Potency result in test [2] and in test [3] was “inactive” each time.
For `Cc1ccc2c(Br)cc(Br)c(O)c2n1`, the Potency entry in test [2] was “inactive”.
With `C[C@@H](C1=C(CCN(C)C)Cc2ccccc21)c1ccccn1`, the Potency entry in test [2] and in test [3] was “inactive” in each case.
`Cc1ccc2nc(N)[nH]c(=O)c2c1Sc1ccncc1`: in test [2], the Potency entry is “inactive”.
With `O=C(N[C@@H]1N=C(c2ccccc2F)c2cccc3c2N(CC3)C1=O)c1cc2ccccc2[nH]1`, the Potency entry in test [1], in test [2] and in test [4] was “inactive” each time.
Take `C#C[C@]1(O)CC[C@H]2[C@@H]3CCc4cc(O)ccc4[C@H]3CC[C@@]21C`: the Potency entry in test [2] was “inactive”.
Same read-out and setting: with `COc1ccc(-c2nc3ccc(C4=NNC(=O)CC4C)cc3[nH]2)cc1` (stereo unspecified) the entry was “inactive”; with `O=C(OCC(O)CO)c1ccccc1Nc1ccnc2cc(Cl)ccc12` (stereo unspecified), “inactive”; with `COc1cccc2c1C(=O)c1c(O)c3c(c(O)c1C2=O)C[C@@](O)(C(=O)CO)C[C@@H]3O[C@H]1C[C@H](N)[C@H](O[C@@H]2CCCCO2)[C@H](C)O1`, “inactive”.
Turning to `CN1CCN(CCC(=O)N2c3ccccc3Sc3ccc(C(F)(F)F)cc32)CC1`, the Potency entry in test [2] is “inactive”.
Same read-out and setting: the entry for `CCCCC(CC)COC(=O)C(C#N)=C(c1ccccc1)c1ccccc1` (stereo unspecified) is “inactive”; for `CC(=O)Oc1ccc(C2(c3ccc(OC(C)=O)cc3)Oc3ccccc3NC2=O)cc1` it is “inactive”.
In the case of `C=C[C@@]1(C)CC(=O)[C@]2(O)[C@@]3(C)[C@@H](O)CCC(C)(C)[C@@H]3[C@H](O)[C@H](OC(C)=O)[C@@]2(C)O1`, the Potency result in test [2] and in test [3] was “inactive” in each case.
Take `CN1CCCC(n2nc(Cc3ccc(Cl)cc3)c3ccccc3c2=O)CC1` (stereo unspecified): in test [2], the Potency result was “inactive”.
Still for that read-out and setting: the entry for `O=C1N(c2ccccc2)c2ccccc2C1(Cc1ccncc1)Cc1ccncc1` is “inactive”.
Take `CC1(C)O[C@@H]2C[C@H]3[C@@H]4CCC5=CC(=O)CC[C@]5(C)[C@@]4(F)[C@@H](O)C[C@]3(C)[C@]2(C(=O)CCl)O1`: the Potency result in test [2] and in test [3] was “inactive” each time.
In the case of `CCCSS/C(CCO)=C(\C)N(C=O)Cc1cnc(C)nc1N`, in test [2], the Potency result is “inactive”.
The same measure, in the same setting: the entry for `NC(=O)C1(N2CCCCC2)CCN(CCCN2c3ccccc3CCc3ccc(Cl)cc32)CC1` is “inactive”.
Still for that read-out and setting: with `CCCS(=O)c1ccc2nc(NC(=O)OC)[nH]c2c1` (stereo unspecified) the entry was “inactive”; with `CCN(CC)CCOc1ccc2c(c1)C(=O)c1cc(OCCN(CC)CC)ccc1-2`, “inactive”; with `COc1cc(O)c(C(=O)c2ccccc2)cc1S(=O)(=O)O`, “inactive”.
Turning to `CC(C)=CCNc1ncnc2c1ncn2[C@@H]1O[C@H](CO)[C@@H](O)[C@H]1O`, the Potency result in test [2] was “inactive”.
For `COc1cc(N)c(Cl)cc1C(=O)NC1CCN(CCCOc2ccc(F)cc2)CC1OC` (stereo unspecified), the Potency entry in test [2] and in test [3] was “inactive” in each case.
Regarding `COc1ccc(CCN2CCC(Nc3nc4ccccc4n3Cc3ccc(F)cc3)CC2)cc1`, the Potency result in test [2] and in test [3] was “inactive” throughout.
`CC(=C(CCOC(=O)C(C)C)SSC(CCOC(=O)C(C)C)=C(C)N(C=O)Cc1cnc(C)nc1N)N(C=O)Cc1cnc(C)nc1N`: the Potency result in test [2] and in test [3] was “inactive” each time.
Consider `CCN(CC)CCCC(C)Nc1c2ccc(Cl)cc2nc2ccc(OC)cc12` (stereo unspecified), for which, in test [2], the Potency entry is “inactive”.
On the same count and under the same terms, the entry for `CC[C@]12CCCN3CCc4c(n(c5ccccc45)C(=O)C1)[C@@H]32` is “inactive”.
Regarding `Cc1c(C)n(CCN(C)C)c2ccc(C(=O)OCCN(C)C)cc12`, the Potency entry in test [2] was “inactive”.
On the same count and under the same terms, with `COC(=O)Nc1nc2ccc(S(=O)c3ccccc3)cc2[nH]1` (stereo unspecified) the entry was “inactive”.
On to `CC(CNC1CCCCC1)OC(=O)c1ccccc1` (stereo unspecified), for which the Potency entry in test [2] and in test [3] was “inactive” in each case.
For `CN1CCCC(CC2c3ccccc3Sc3ccccc32)C1` (stereo unspecified), the Potency entry in test [2] is “inactive”.
Consider `CCOC(=O)OC(C)OC1=C(C(=O)Nc2ccccn2)N(C)S(=O)(=O)c2ccccc21` (stereo unspecified), for which the Potency result in test [2] and in test [3] was “inactive” throughout.
Consider `OC[C@H]1O[C@@H](n2cnc3c(=S)nc[nH]c32)[C@H](O)[C@@H]1O`, for which, in test [2], the Potency entry was “inactive”.
In the case of `O=C(c1cc(O)c(O)c(O)c1)c1ccc(O)c(O)c1O`, the Potency result in test [2], in test [3] and in test [4] was “inactive” throughout.
Turning to `CC(=O)Oc1c(C)c(C)c2c(c1C)CC[C@@](C)(CCC[C@H](C)CCC[C@H](C)CCCC(C)C)O2`, the Potency entry in test [2], in test [3] and in test [4] was “inactive” each time.
As for `CC(C)COCC(CN(Cc1ccccc1)c1ccccc1)N1CCCC1` (stereo unspecified), the Potency entry in test [2], in test [3] and in test [4] was “inactive” each time.
Regarding `CCOc1ccc(Cc2nccc3cc(OCC)c(OCC)cc23)cc1OCC`, the Potency entry in test [2], in test [3] and in test [4] was “inactive” in each case.
As for `CC(C)(Cc1c[nH]c2ccccc12)NCC(O)COc1ccccc1C#N` (stereo unspecified), the Potency result in test [2], in test [3] and in test [4] was “inactive” throughout.
For `O=C1Nc2cc(Cl)ccc2Oc2ccccc21`, the Potency result in test [2], in test [3] and in test [4] was “inactive” in each case.
Take `CCCCOc1cc(C(=O)OCCN(CC)CC)ccc1N`: the Potency result in test [2], in test [3] and in test [4] was “inactive” throughout.
For `O=C(O)c1cn(C2CC2)c2cc(Cl)c(F)cc2c1=O`, the Potency result in test [2], in test [3] and in test [4] was “inactive” in each case.
As for `CCc1cccc2c(CCO)c[nH]c12`, the Potency entry in test [2], in test [3] and in test [4] was “inactive” in each case.
On to `CC1(C)O[C@@H]2C[C@H]3[C@@H]4C[C@H](F)C5=CC(=O)C=C[C@]5(C)[C@H]4[C@@H](O)C[C@]3(C)[C@]2(C(=O)CO)O1`, for which the Potency result in test [2], in test [3] and in test [4] was “inactive” each time.
Consider `CN(C)C/C=C(/c1ccc(Br)cc1)c1cccnc1`, for which the Potency entry in test [2], in test [3] and in test [4] was “inactive” throughout.
